From ChEMBL document CHEMBL1201862, “PubChem BioAssay data set” (2004) come the findings set out here.

In all, about 53,000 sequences went through this assay and about 3,200 (6%) were called active. The sample holds actives, similar sequences and a random draw of the others, so the mix is not that of the screen. No stated cut-off is given here; in the data, active = GI50 up to about 1.1 µM and inactive = higher. Results with a measured potency or affinity are listed apart.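 Where inhibition never reached the appropriate level, the endpoint shown equals the highest concentration tested. Otherwise, values were interpolated linearly from a five-concentration, 48-hour dose response in 96-well plates. GI50 is the concentration that inhibits growth by half.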

This assay concerns HCC 2998. Briefly: NCI tumour cell line growth inhibition, 48 h.
In turn, CISPLATIN, CHEMBL11359 had a GI50 of 5.4 µM.

Substance “[Bis(aminomethyl)tetramethylenesilane]dichloropaltinum(II), CHEMBL2146205” returned a GI50 of 25.4 µM. In turn, “[Bis(aminomethyl)dimethylsilane]tetrachloroplatinum(IV), CHEMBL2146190” came in with a GI50 of 6.78 µM. “[Bis(aminomethyl)dimethylsilane]dichloroplatinum (II), CHEMBL2146201”: the GI50 came out at 10 µM. As to “[Bis(aminomethyl)pentamethylenesilane]tetrachloropaltinum(IV), CHEMBL2146204”, the GI50 came to 0.313 µM.

“[Bis(aminomethyl)ethylmethylsilane]tetrachloroplatinum(IV), CHEMBL2146192” returned a GI50 of 2.38 µM.

Consider “[Bis(aminomethyl)tetramethylenesilane]tetrachloropaltinum(IV), CHEMBL2146189”, for which the GI50 was 0.682 µM. In the case of “mu-(1,7-nanodiamine-N,N')bis-(cis-aminedichloroplatimum (II)), CHEMBL2146215” it was 24 µM. “[Bis(aminomethyl)pentamethylenesilane]dichloropaltinum(II), CHEMBL2146202” displayed a GI50 of 3.52 µM.
